Test results from PubChem BioAssay AID652070 (Broad Institute, 2013).
Results filed as inconclusive are left out. Activity calls are given as the source filed them. No rule for the calls is given here.

Assay: apoptosis induction over several timepoints – cell-based, HT29 HRAS, caspase 3/7 luminescence, multiple timepoints, dry powder, mechanism study for HRAS target identification (AID 652070)
Conditions: HT29 HRAS cells; max activity: measured here: third timepoint caspase 3/7, at 0.068 µM, stronger effect = higher value unless noted; series mostly up to 35 µM

**Q.** Which max activity does the source give for CO[C@H]1C[C@@H]2CC[C@@H](C)[C@@](O)(O2)C(=O)C(=O)N2CCCC[C@H]2C(=O)O[C@H]([C@H](C)C[C@@H]2CC[C@@H](O)[C@H](OC)C2)CC(=O)[C@H](C)/C=C(\C)[C@@H](O)[C@@H](OC)C(=O)[C@H](C)C[C@H](C)/C=C/C=C/C=C/1C here?
**A.** 31.1% [measured here: third timepoint caspase 3/7, at 35 µM, stronger effect = higher value]

**Q.** And the outcome?
**A.** inactive

**Q.** Which results are given for Cc1onc(C(=O)N2CCN(C(c3ccc(Cl)cc3)c3ccc(Cl)cc3)CC2)c1[N+](=O)[O-]?
**A.** max activity: 13.3% [measured here: third timepoint caspase 3/7, at 0.0001 µM, stronger effect = higher value]; outcome: inactive

**Q.** Which max activity does the source give for CCC(=O)N(c1ccc(OC)c(Cl)c1)C(C(=O)NCCc1ccccc1)c1cccs1 (configuration not stated) here?
**A.** 17.8%

**Q.** What about the outcome of the same molecule?
**A.** inactive

**Q.** Which max activity does the source give for O=C(NCCOCCOCCOc1ccc(N(C(=O)CCl)C(C(=O)NCCc2ccccc2)c2cccs2)cc1Cl)c1ccc(COC2C#CCCCCC2)cc1 (configuration not stated) here?
**A.** 24.4%

**Q.** What about the outcome of the same molecule?
**A.** inactive

**Q.** For Cc1onc(C(=O)N2CCN(C(c3ccc(Cl)cc3)c3ccc(OCCOCCOCCNC(=O)OC(C)(C)C)cc3)CC2)c1[N+](=O)[O-] (configuration not stated), which max activity is on record?
**A.** 22.2% [measured here: third timepoint caspase 3/7, at 0.0001 µM, stronger effect = higher value]

**Q.** And the outcome?
**A.** inactive

**Q.** For COc1ccc(N(C(=O)CCl)C(C(=O)NCCc2ccccc2)c2cccs2)cc1Cl (configuration not stated), which max activity is on record?
**A.** 22.2% [measured here: third timepoint caspase 3/7, at 8 µM, stronger effect = higher value]

**Q.** What about the outcome of the same molecule?
**A.** inactive
